In the library only some 1.3% were active in any assay of this set; here they are far more common.
PKA-R1A activ – PKA-R1A complex activation; PKA-R1A dissociation, Cy5-IP20 fluorescence polarization; scaled: DMSO 0%, 113 µM cGMP 100%; activation, % at 11.4 µM; P00514+P68181; hit rate 0.083% among 340,000;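 active = percent activation above the mean of all tested compounds plus 3 SD, cut at about 19% in these data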;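 also: higher means more PKAc released from R1A so a rise in polarization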
Rin1 Abl inh – blocks binding of human Rin1 to Abl. AID 588664. P00519+Q13671. hit rate 0.4% among 360,000. TR-FRET Rin1/Abl binding, biochemical. inhibition, % at 7.35 µM; in the data active = inhibition above about 5%, passing the limit was not always enough
IDE cell inh – inhibits human insulin-degrading enzyme in HEK cells. P14735. FAbetaB cleavage, fluorescence polarization. inhibition, % at 5.59 µM. hit rate 0.41% among 320,000. AID 434962;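 active = percent inhibition above the average of all tested compounds plus 3 SD, set per screening campaign, cut at about 16% in these data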;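 also: IDE supplied by intact live HEK cells; FP after avidin binding of uncleaved biotin substrate so inhibition keeps polarization high; 0% = DMSO wells and 100% = 60 µM reference IDE inhibitor Ii1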
PKA-R2B activ – activates the human PKA-R2B holoenzyme complex. P22694+P31323. hit rate 0.079% among 340,000. activation, % at 11.4 µM. PKA-R2B holoenzyme dissociation, Cy5-IP20 fluorescence polarization; R2B truncated from residue 108, S112A mutant; 0% DMSO only, 100% 113 µM cGMP. AID 504700;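 active = activation above a cutoff set at the mean over all compounds plus 3 SD, cut at about 18% in these data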;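 also: higher means more holoenzyme dissociation and a rise in polarization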
eLon inh – E. coli protease La inhibition; P0A9M0; purified E. coli Lon protease, fluorescence polarization; inhibition, % at 7.94 µM; hit rate 0.42% among 360,000; AID 602123; in the data active = inhibition above about 13%, passing the limit was not always enough;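 also: 0% = enzyme with probe and DMSO and 100% = no enzyme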
IDE cell activ – IDE (human) activation, cell-based; P14735; HEK cells, FAbeta-B cleavage, fluorescence polarization; 0% vehicle, 100% cell-free pure enzyme wells; activation, % at 5.96 µM; hit rate 0.073% among 340,000; AID 493087;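 active = activation above the mean of all tested compounds plus 3 SD, set per screening campaign, cut at about 17% in these data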
eLon confirm – confirmation of E. coli Lon protease inhibitors; shares compounds with eLon inh; purified E. coli Lon, fluorescence polarization; inhibition, % at 7.94 µM; hit rate 31% among 1,400; AID 602230; in the data active = inhibition above about 16%;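 also: 0% = enzyme with probe and DMSO and 100% = no enzyme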
The depositor's hits bear a star; . = no result given; + = active, no number.

SMILES	PKA-R1A activ	Rin1 Abl inh	IDE cell inh	PKA-R2B activ	eLon inh	IDE cell activ	eLon confirm
N#Cc1c(N)nc(Sc2ccc(Cl)cc2)c(C#N)c1-c1ccccc1Cl	-11.6	-3.5	1.9	-4.6	-6.0	-1.2	.
COC(=O)c1sccc1NC(=O)c1ccc(Br)o1	3.9	0.2	6.1	0.7	-2.2	7.1	.
O=C(CN(Cc1ccco1)S(=O)(=O)c1cccs1)Nc1ccccc1C(F)(F)F	-15.2	-3.3	-2.3	-9.7	17.3*	-1.7	-0.7
O=C(CCC1CCCC1)NC1CCCCC1	-6.5	-2.3	2.1	-10.4	15.3*	0.3	-1.4
C#CCOCCOCCOCCNc1nc(N2CCN(C(=O)[C@H](CCC(=O)O)n3cc(C(N)CC(C)C)nn3)CC2)nc(N2CCN(C(=O)[C@H](Cc3cc4ccccc4[nH]3)n3cc(C(N)CC(C)C)nn3)CC2)n1 (stereo partly specified)	3.6	-0.8	-0.4	8.6	0.9	-1.1	.
O=C(CCC1CCCC1)N1CCN(S(=O)(=O)c2ccc(Br)cc2)CC1	3.2	-1.4	-0.5	-3.2	19.4*	3.2	-2.5
COc1ccc(CCNC(=O)CN(c2cc(OC)ccc2OC)S(=O)(=O)c2ccccc2)cc1	-21.7	-0.2	4.3	-3.1	-2.1	2.4	.
O=C(NNC(=O)c1ccccc1-n1cccc1)c1cncc(Br)c1	4.7	2.7	2.3	-10.3	37.9*	0.2	-55.1
O=S(=O)(c1ccc2c(c1)OCCO2)N1CCC(n2cnc3cc(F)ccc32)CC1	-4.5	-1.1	-7.8	-7.6	16.6*	2.0	-37.8
COc1ccc(/C=N/n2c(C)nc3sc(C)c(C)c3c2=O)cc1	.	0.1	7.5	.	6.1	.	.
CCN(CC)CCN1C(=O)c2cccc3cc(N)cc(c23)C1=O	7.4	-16.5	-3.9	7.6	+	1.3	52.7*
COc1ccccc1N1CCN(C2CCCN(C(=O)CCc3cnccn3)C2)CC1 (stereo unspecified)	4.2	0.8	12.2	0.6	3.2	-2.8	.
Nc1ccc2cc3[nH]c4cc(N)ccc4c3nc2c1	0.3	-187.2	.	14.8	+	53.2*	146.1*
c1cn(CCCNC2CCCCCCC2)cn1	7.4	-0.9	0.9	-9.2	1.4	7.2	.
CCOC(=O)C1CCCN(C2=NC(=O)/C(=C/c3ccc(OC)c(OC)c3)S2)C1 (stereo unspecified)	-1.5	0.1	3.9	-0.4	-8.2	-0.8	.
O=C(CSC1=NNC(c2ccccn2)S1)Nc1cccc(Cl)c1 (stereo unspecified)	.	2.8	4.3	.	-5.6	.	.
CC(C)c1[nH]nc2c1C1(CCN(Cc3ccccc3)CC1)C(C#N)=C(N)O2	1.9	1.8	4.2	-7.2	29.8*	-0.1	-9.2
CCC(NC(=O)Nc1ccc(O)cc1)(C(F)(F)F)C(F)(F)F	-7.1	1.1	0.8	-4.7	15.6*	0.4	11.2
CC(C)(C)NC(=O)CN(C(=O)C1(C)CC(=O)N=C2C=CC=CN21)C1CCCC1 (stereo unspecified)	0.1	-1.2	2.5	2.5	-1.6	-5.3	.
N#Cc1c(NC(=S)NC(=O)c2ccccc2)sc2c1CCCC2	-9.3	1.6	10.5	-8.9	-5.6	-7.4	.
Cc1[nH][nH]c(=O)c1N=Nc1ccccc1Cl	3.4	-1.1	2.2	2.3	1.2	-4.9	.
CCOc1c2ccc(C(=O)NCc3cc(C(F)(F)F)cc(C(F)(F)F)c3)cc2nn1CCOC	-0.8	1.6	2.9	-16.9	3.0	-0.1	.
COc1ccc(CCNC(=O)c2ccc3c(c2)N(Cc2ccc(F)cc2)CCS3)c(OC)c1	-13.1	-2.9	0.1	-3.2	18.5*	2.4	0.1
CC1(C)CC(=O)C2=C(C1)OC(N)=C(C#N)C2c1cc2c(cc1[N+](=O)[O-])OCO2 (stereo unspecified)	-3.8	0.4	4.8	-0.6	103.7*	-2.2	80.3*
COc1ccc(S(=O)(=O)N2CN(Cc3ccco3)c3nc4ccccc4nc32)cc1	0.3	3.8	1.0	-3.8	28.0*	-1.4	-10.6
SMILES	PKA-R1A activ	Rin1 Abl inh	IDE cell inh	PKA-R2B activ	eLon inh	IDE cell activ	eLon confirm
O=C1c2ccccc2C(O)N1Cc1ccc2c(c1)OCO2 (stereo unspecified)	-1.7	-0.4	4.8	-12.3	15.4*	6.5	-0.6
Nc1nc(Cl)cc(Oc2ccc([N+](=O)[O-])cc2)n1	-9.9	0.4	-1.2	-11.1	16.3*	-0.8	20.2*
Cc1ccc(C)c(NC(=O)CSc2nc3c(c(=O)n2C)SC(C)C3)c1 (stereo unspecified)	-4.8	3.1	-2.3	-14.7	-4.0	2.8	.
CCCN1CCN(S(=O)(=O)c2cn(C)nc2C)CC1	-1.7	-3.9	-0.4	-6.3	21.9*	6.2	14.2
CCC(=Nc1ccc(N)cc1)C1=C(O)C(C(=O)OC)C(C)(C)CC1=O (stereo unspecified)	4.5	4.7	-1.2	-11.6	20.3*	2.7	2.9
CCOc1ccc(CC(=O)OCc2cc(=O)n3cc(Br)ccc3n2)cc1	-4.0	0.1	6.5	-1.6	41.8*	1.8	8.2
Cc1onc(-c2ccccc2)c1-c1nc2cc(Cl)ccc2c(=O)o1	.	-0.6	4.2	.	2.4	.	.
Fc1ccccc1C(c1nnnn1Cc1ccc2c(c1)OCO2)N1CCN(Cc2ccco2)CC1 (stereo unspecified)	-11.7	-5.9	2.7	-19.7	15.8*	-2.0	-3.3
Cc1cc(C=O)c(O)cc1O	-0.1	0.7	-2.9	9.1	37.2*	-0.7	-5.1
O=C1c2cccc3cc([N+](=O)[O-])cc(c23)C(=O)N1CCN1CCCC1	-7.8	-10.8	.	3.1	86.7*	3.0	47.2*
O=C1C2CC=C(Cl)CC2C(=O)N1CCc1c[nH]c2ccccc12 (stereo unspecified)	1.5	-2.1	-1.0	10.5	3.4	-0.9	.
CCCCCN1CC(=O)N2Cc3[nH]c4ccccc4c3C[C@H]2C1=O	-12.3	0.7	-1.4	-4.1	3.2	-1.7	.
O=C(COC(=O)c1ccc(O)cc1)Nc1ncc(Cl)cc1Cl	5.4	-0.2	-0.6	-0.7	5.1	-0.8	.
CC1=C/C(=C(/c2ccc(O)c(C)c2)c2ccccc2S(=O)(=O)O)C=CC1=O	-11.3	-5.8	1.2	0.1	-12.7	-0.2	.
CC(C)[C@H](NC(=O)OC(C)(C)C)C(=O)N1CCC(C(=O)N[C@@H](C)C(=O)Nc2ccc(F)cc2)CC1	-10.4	-0.4	2.2	-6.3	19.5*	6.0	-4.5
O=C(CCN1C(=O)C2CC=C(Cl)CC2C1=O)N1CCCCC1 (stereo unspecified)	-0.5	1.4	-2.0	9.7	29.2*	1.8	52.2*
O=C(O)CCC(=O)N1CCC(n2nnc3cc(C(F)(F)F)ccc32)CC1	1.6	-6.3	1.6	3.6	-6.2	-0.8	.
CCOc1ccc(NC(=O)NCC2CCN(c3ccc(OC)cc3)C2)cc1 (stereo unspecified)	-6.6	0.8	-2.4	-6.2	23.0*	4.2	-10.4
CCC(CC)C(=O)N1CCN(Cc2nc3ccccc3c(=O)[nH]2)CC1	3.8	3.9	-1.1	-1.8	-5.0	9.4	.
CC1CCCCN1C(=O)COC(=O)c1ccc2ccccc2n1 (stereo unspecified)	-0.8	0.1	3.3	-6.0	-3.8	0.6	.
COc1ccc(NC(=O)CN(C)C(=O)/C=C/c2ccc(OCc3ccccc3)cc2)cc1	4.7	-1.2	-3.8	1.3	19.2*	1.7	-7.7

Compound activity as filed in PubChem.
